# According to PubChem BioAssay AID504329 (Southern Research Specialized Biocontainment Screening …, 2011):
# Screen size: about 340,000 compounds; about 1,000 (0.29%) were called active. No stated cut-off is given here; in the data, inconclusive means inhibition above about 27% without an active follow-up result; inactive means below that. The list is a sample of the results. Entries with a potency or affinity are not part of this list.
# Test: NS1A inhibition, H1N1 influenza, cell based functional assay (AID 504329)
# Settings: percent inhibition, at 12.5 µM, hits give high values
row,Compound,inhibition
1,CN(C)N=C1c2cc(S(=O)(=O)N3CCOCC3)ccc2-c2ccc(S(=O)(=O)N3CCOCC3)cc21,19.5% (inactive)
2,O=C(CCN1C(=O)/C(=C/c2ccccc2Cl)SC1=S)Nc1cccnc1,-1.44% (inactive)
3,O=C(CCN1C(=O)c2ccccc2S1(=O)=O)N1CCN(c2ccccc2F)CC1,-1.99% (inactive)
4,O=C(NNC(=S)NC(=O)c1ccccc1)c1cccnc1,4.4% (inactive)
5,Cc1ccccc1C(=O)NNC(=S)NC(=O)c1cccnc1,2.35% (inactive)
6,Cc1ccc(C(=O)NC(=S)NNC(=O)c2ccccc2O)cc1,34.2% (inactive)
7,O=C(NC(=S)NNC(=O)c1ccccc1O)c1ccc([N+](=O)[O-])cc1,1.41% (inactive)
8,O=C(NNC(=S)NC(=O)c1ccccc1)c1cccc([N+](=O)[O-])c1,-20.7% (inactive)
9,Cc1ccccc1C(=O)NNC(=S)NC(=O)c1ccccc1,-4.23% (inactive)
10,Cc1ccc(-n2c(CNc3ccc(F)cc3)nnc2SCC(N)=O)cc1,6.65% (inactive)
11,Cc1cccc(NS(=O)(=O)c2cccc(C(=O)N3CCN(C/C=C/c4ccccc4)CC3)c2)c1,-7.79% (inactive)
12,CCN(c1ccccc1)S(=O)(=O)c1ccc2c(c1)CCCN2C(C)=O,5.4% (inactive)
13,CC(=O)CCCC(NS(=O)(=O)CCC(Cl)(Cl)Cl)c1ccccc1 (configuration not stated),1.88% (inactive)
14,Oc1ccccc1C=NCCCCCCN=Cc1ccccc1O,-8.96% (inactive)
15,Oc1ccccc1C=NCCN=Cc1ccccc1O,18.6% (inactive)
16,COc1cccc(CN(C)C(=O)c2ccc(OCC(=O)N3CCOCC3)c(OC)c2)c1,-6.73% (inactive)
17,COc1ccccc1OCc1nc2ccccc2[nH]1,1.78% (inactive)
18,CCOC(=O)c1nc(Nc2ccc(N3CCOCC3)cc2)c2ccccc2n1,-12.1% (inactive)
19,CCOC(=O)c1nc(Nc2ccc(Nc3ccccc3)cc2)c2ccccc2n1,10.9% (inactive)
20,CCCCCC(=O)Nc1ccc(S(=O)(=O)Nc2nccc(C)n2)cc1,-0.66% (inactive)
21,Cc1ccc2nc(C)cc(N3CCOCC3)c2c1,-16.8% (inactive)
22,Cc1csc(NC(=O)CSc2nnc(NC(=O)C3CC(=O)N(c4ccccc4)C3)s2)n1 (configuration not stated),-4.67% (inactive)
23,COc1ccc(NC(=O)CSc2ccc(-c3ccccn3)nn2)cc1OC,1.4% (inactive)
24,Cc1ccc(NC(=O)CSc2ccc(-c3ccccn3)nn2)c(C)c1,3.42% (inactive)
25,COc1ccc(C)cc1NC(=O)CSc1ccc(-c2cccnc2)nn1,-8.69% (inactive)

row,Compound,inhibition
1,Cc1nnc(NC(=O)CSc2ccc3nnc(-c4ccccn4)n3n2)s1,15.4% (inactive)
2,Cc1ccccc1NC(=O)CSc1ccc(-c2ccccn2)nn1,12.1% (inactive)
3,O=C(CSc1ccc2nnc(-c3ccncc3)n2n1)Nc1nccs1,-1.97% (inactive)
4,Cc1csc(NC(=O)CSc2ccc(-c3ccccc3)nn2)n1,-3.27% (inactive)
5,O=C(CSc1ccc(-c2ccccn2)nn1)Nc1nccs1,4.83% (inactive)
6,COc1cccc(N2CCN(C(=S)Nc3ccccc3)CC2)c1,4.19% (inactive)
7,COc1ccc(CCNC(=O)COC(=O)c2ccc(C)s2)cc1,-10% (inactive)
8,COc1ccc(C(CNC(=O)C2CC(=O)N(Cc3ccc(C)cc3)C2)N(C)C)cc1 (configuration not stated),-3.01% (inactive)
9,O=C(NCCc1ccc(F)cc1)C1CCCCC1,2.71% (inactive)
10,CCOC(=O)C1CCCN(C(=O)COc2ccc(N(C)S(=O)(=O)c3ccc(F)cc3)cc2)C1 (configuration not stated),-23.6% (inactive)
11,Cc1nnc(SCC(=O)Nc2ccc(Cl)cn2)n1Cc1ccccc1,1.7% (inactive)
12,CCOC(=O)Nc1n[nH]c(NC(=O)OCC)c1[N+](=O)[O-],8.99% (inactive)
13,CN1/C(=C\C=N\O)C(C)(C)c2ccccc21,-7.5% (inactive)
14,CN1/C(=C\C=Nc2ccc3ccccc3c2)C(C)(C)c2ccccc21,2.41% (inactive)
15,CO/N=C/C=C1/N(C)c2ccccc2C1(C)C,11.6% (inactive)
16,CN1/C(=C\C=Nc2ccccc2)C(C)(C)c2ccccc21,-3.07% (inactive)
17,Cc1ccc(-c2nc(CNC(=O)c3cc(C)on3)cs2)cc1,-7.61% (inactive)
18,O=C(N/N=C/c1ccccc1)C1CCCN1C(=O)c1cc([N+](=O)[O-])cc([N+](=O)[O-])c1 (configuration not stated),-6.49% (inactive)
19,CNS(=O)(=O)c1cccc(C(=O)OCc2cc(=O)n3cc(Br)ccc3n2)c1,1.47% (inactive)
20,CCCCCSc1cc(OC)c(CCN)cc1OC,15.3% (inactive)
21,CCCCCSc1cc(OC)c(CCN(C)C)cc1OC,10.3% (inactive)
22,NC(=O)NCc1cccs1,-4.81% (inactive)
23,CC(C)N(Cc1nc2ccccc2[nH]1)C(C)C,-21.7% (inactive)
24,O=C(O)COCc1nc2ccccc2[nH]1,-15.3% (inactive)
25,CCn1c(SCC(=O)Nc2nccs2)nnc1-c1cccnc1,-5.86% (inactive)

row,Compound,inhibition
1,COc1cc(NC(=O)c2cc([N+](=O)[O-])ccc2NC(=O)CNCc2ccccn2)cc(OC)c1,-1.96% (inactive)
2,O=C(CNC1CCCCC1)Nc1ccc([N+](=O)[O-])cc1C(=O)Nc1ccccc1F,-6.89% (inactive)
3,COc1ccc(NC(=O)c2cc([N+](=O)[O-])ccc2NC(=O)CNC2CCCCC2C)c(OC)c1 (configuration not stated),-6.01% (inactive)
4,O=C(CN1CCN(c2ccccn2)CC1)Nc1ccc([N+](=O)[O-])cc1C(=O)Nc1ccccc1F,12% (inactive)
5,CCn1c(=O)c([N+](=O)[O-])c(NC2CCS(=O)(=O)C2)c2ccccc21 (configuration not stated),-2.22% (inactive)
6,CC(C)C(c1nnnn1C(C)(C)C)N1CCC(Cc2ccccc2)CC1 (configuration not stated),-3.35% (inactive)
7,CCCN(CCC)Cc1c(C(=O)N/N=C/C(C)=C\c2ccccc2)nnn1-c1nonc1N,6.9% (inactive)
8,COc1cc(/C=C(\NC(=O)c2ccccc2)C(=O)NC(C(=O)O)c2ccccc2)cc(OC)c1OC (configuration not stated),2.4% (inactive)
9,Cc1ccc([N+](=O)[O-])c2cccnc12,-5.17% (inactive)
10,Cc1ccccc1-c1nn[nH]n1,-2.96% (inactive)
11,Cc1cccc(NCc2ccc(O)c3ncccc23)c1,-1.23% (inactive)
12,CC(C)COCc1ccc(O)c2ncccc12,1.04% (inactive)
13,Cc1ccccc1NCc1ccc(O)c2ncccc12,11.8% (inactive)
14,Cc1ccc(NCc2ccc(O)c3ncccc23)cc1,-2.47% (inactive)
15,O=[N+]([O-])c1ccc(O)c2cccnc12,-3.9% (inactive)
16,c1ccc2c(-c3nn[nH]n3)cccc2c1,-2.59% (inactive)
17,Cc1ccccc1Nc1nc(-c2cccnc2)nc2ccccc12,-4.04% (inactive)
18,CCOc1ccccc1-n1c(O)c(C=NCCCn2ccnc2)c(=O)[nH]c1=O,3.36% (inactive)
19,CN1CCC(N(C)C(=O)c2ccccc2F)CC1,17.7% (inactive)
20,CN1CC2=Cc3ccccc3OC23Oc2ccccc2C=C3C1,3.84% (inactive)
21,O=C(CCCOc1ccccc1)Nc1cccc(S(=O)(=O)N2CCCCC2)c1,-17.5% (inactive)
22,CCN1CCN(C(=O)CS(=O)(=O)Cc2nc(-c3cccc(OC)c3)oc2C)CC1,-5.29% (inactive)
23,NC(=O)C1CCN(S(=O)(=O)Cc2ccccc2Cl)CC1,4.51% (inactive)
24,COc1ccc(CNC(=O)c2cc(C)nn2-c2ccccc2)cc1,0.54% (inactive)
25,COC(=O)c1ccc(Cn2nc(-c3ccccc3)ccc2=O)cc1,-6.12% (inactive)

row,Compound,inhibition
1,O=C1OCC(c2ccccc2)=C1c1ccccc1[N+](=O)[O-],-4.03% (inactive)
2,COCCn1ccc2c(OCC(=O)NCCc3ccccc3)cccc2c1=O,-4.46% (inactive)
3,COCc1ccc(O)c2ncccc12,2.78% (inactive)
4,Oc1ccc(Cl)c2cccnc12,-4.63% (inactive)
5,CCCOCc1ccc(O)c2ncccc12,-7.06% (inactive)
6,Oc1ccc(F)c2cccnc12,3.59% (inactive)
7,Cc1ccsc1C1CC(=O)NC2=C1C(=O)CC(C)(C)C2 (configuration not stated),-0.46% (inactive)
8,Cc1ccc(CNC(=O)C2CCC(=O)N(CCc3cccc(F)c3)C2)s1 (configuration not stated),11.3% (inactive)
9,O=C(Nc1c2c(nn1-c1cccc(Cl)c1)CS(=O)(=O)C2)c1ccc2c(c1)OCO2,0.57% (inactive)
10,Cc1ccc(-c2cc(C(=O)N/N=C/c3c(C)nn(-c4ccccc4)c3C)[nH]n2)cc1,11.2% (inactive)
11,Cc1nn(-c2ccccc2)c(C)c1/C=N/NC(=O)c1cc(O)cc(O)c1,-10.7% (inactive)
12,Cc1nn(-c2ccc(F)cc2)c(Cl)c1/C=N/NC(=O)c1ccc(O)cc1,9.96% (inactive)
13,Cc1nn(-c2ccccc2)c(N2CCCC2)c1/C=N/NC(=O)c1cc2ccccc2cc1O,2.95% (inactive)
14,Cc1nn(-c2ccccc2)c(C)c1/C=N/NC(=O)c1ccccc1O,6.87% (inactive)
15,Cc1nn(-c2ccccc2)c(C)c1/C=N/NC(=O)c1cc(-c2ccccc2)n[nH]1,-0.6% (inactive)
16,COc1ccc(-c2nc(CS(=O)CC(=O)N3CCN(C)CC3)c(C)o2)cc1OC (configuration not stated),-3.22% (inactive)
17,COc1ccc(CCCc2nnc(SCC(=O)Nc3cc(C)c(C)cc3Br)o2)cc1,-5.67% (inactive)
18,O=C(CS(=O)(=O)Cc1ccccc1)N1CCN(C(=O)c2ccco2)CC1,-6.89% (inactive)
19,Cc1ccc(S(=O)(=O)N/N=C(\c2ccccc2)c2cccnc2)cc1,-2.16% (inactive)
20,CNc1c([N+](=O)[O-])cnn1-c1ccccc1Cl,-8.09% (inactive)
21,COc1ccccc1-n1cc2c([N+](=O)[O-])cc([N+](=O)[O-])cc2n1,41.1% (inactive)
22,COc1ccc(C(=O)Nc2nc(-c3ccc([N+](=O)[O-])cc3)c(-c3ccc(OC)cc3)s2)cc1,-6.06% (inactive)
